Data published in PubChem BioAssay AID1347426 (Functional Genomics Laboratory (NCATS/FGL), 2020).
The whole screen tested about 31,000 sequences, of which about 1,400 (4.5%) were called active. This excerpt belongs to a sample that is enriched for actives. A number with no mark means an inactive call.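 The calls were made as follows: active = median seed-adjusted z-score above 1 or below -1; inactive = the rest.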

Assay: Novel Modifiers of Survival Motor Neuron (SMN) Protein: Gene Identification via Genome-wide siRNA Screen;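 also: luminescence tracks full-length SMN protein made from the SMN2 reporter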
Details: HEK293T SMN2-luciferase reporter, siRNA knockdown, 72 h; actives lie on both sides
Method in brief: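 HEK293T cells stably carrying an SMN2 promoter/splicing cassette–luciferase reporter were reverse-transfected with 1 pmol siRNA per well (druggable-genome library, 3 siRNAs per gene) and grown 72 h at 37 °C. Luminescence, normalized to negative-control siRNA and log10-transformed, was scored as MAD.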

Row | Sequence | median seed-adjusted z-score
1 | GCAUGUAUCUGCUUGAUAUTT against ODC1 | -1.64 (active)
2 | GACUGUGAGACUUACCAUATT against MED20 | -1.66 (active)
3 | CCUCAAGGAUUGGGACUAUTT against SLC22A17 | -0.149
4 | CCCAGGAAGUUCUACUACATT against HS6ST1 | -0.436
5 | AUCUAGACUUCUCUUUAUATT against FHL3 | 0.105
6 | GGCUCUUGGAAUAACUGAATT against SERPINI1 | 0.127
7 | CCAUUAAUGAAUUAGUCUATT against TXN | -0.195
8 | GGAUCAAGACGUGAACGAUTT against CPSF6 | -2.38 (active)
9 | GGCACUUAAGGUUCGCUAUTT against PPP4C | 1.15 (active)
10 | GAGUCAAAUUUGUGAAGAATT against GLO1 | -0.0827
11 | CGGGAGUGGUUUUCAGAGATT against APOC1 | 0
12 | GAGCAUCUUUGAUCGAGAATT against SPINK5 | 0.26
13 | GAGUAAACCUCGAAACCGATT against MAP3K13 | -0.121
14 | AGAACUUCAUGGACAUAGATT against CNR1 | 0.0359
15 | CCAGAGUCCUGUUCGAUUUTT against USP30 | -0.646
16 | GAUGCGAUAUUAAUGGGAATT against SMYD4 | 0.272
17 | UCAGCUGUAUCGACCAGAATT against MYL7 | -1.21 (active)
18 | GCCUUCGAGUUCCUUGUUUTT against COX6B2 | -0.544
19 | CAGCCGCUCUCGUCAAUGUTT against GGTLC2 | -0.288
20 | GAAUGACCUUGAACAAUGATT against ABTB2 | 0.432
21 | GGCCGUUACUGAUUGAGCUTT against CAPN7 | 0.125
22 | GAACAAAUCUGCGAGAUCATT against DIRAS2 | -1.25 (active)

Row | Sequence | median seed-adjusted z-score
23 | GCAGCAUGAGAAUGUCAAATT against GPD1 | 0.558
24 | GCUUAAUGGUGUCCCGUAATT against PCCA | 0
25 | GCUCUAUGUCUACAUCAAUTT against DAXX | 0.349
26 | GGCCUUACUUAUUUGUGGATT against MAP2K5 | 0.986
27 | GCUCUGUAAUAGUCGACUATT against TOPBP1 | 0.0888
28 | CCUCAUGACUUCGCAAAUATT against COPB1 | -0.839
29 | CCUCAACUAUCAGAACAAUTT against KLF10 | 0.616
30 | AGAAGAUCAUAGGCAGCAATT against KLK8 | 0.736
31 | CAGUUGCAUUGGUUCCCAUTT against EZH1 | 0.268
32 | CAGAUUUGGUAAAAGAGUATT against VPS26A | -1.55 (active)
33 | CCAUGUUUGAACAAGCCCATT against MYL7 | -1.21 (active)
34 | CUAGUGAUCUUUUAGAGUUTT against CSGALNACT2 | 0.236
35 | GACUAGUUUUGAUCAGGAATT against ZBTB5 | 0.314
36 | GAAACCUGCUGAUCUACGATT against CREB3L2 | -0.192
37 | GACUAGCUGCUGAUAAGAATT against CKAP5 | -1.87 (active)
38 | AAAUGCAAUUCAAGCCUUUTT against GFRA1 | 0.125
39 | GCUGAGAUUUUCAAUAAGATT against NR1H4 | -0.056
40 | CCACAUUGGUUACCACUAATT against ITGAV | 1.17 (active)
41 | ACAUGGACGUGAAAGGGAATT against WFIKKN2 | -0.353
42 | CUCUGUGAAUUUGAAAUCATT against SNED1 | 0.148
43 | GCAUGACCGCUUAUCCCAATT against SLC6A5 | -0.204
44 | GGAAAAGUAUGAACUGAAATT against TREM1 | 0

Row | Sequence | median seed-adjusted z-score
45 | UCCCUUACAUGUCACCAAATT against ZMIZ2 | -0.27
46 | GCUGUAACCUCUUCAUCUATT against BRUNOL6 | -0.542
47 | GAUGAGUGCUGCUUCCGGATT against IGF1 | 0.559
48 | GGAUCUGUAUCAAGCCGUUTT against APC | 0.154
49 | CCCAAGAAAUAUUAACAUUTT against AP3S1 | 0.787
50 | GAAACACGUCAGUCCUAAUTT against LHX8 | 0
51 | GCCUCAGAAUUUAAUCAAATT against ALB | -0.153
52 | GGAUGUCACUGUUUCUGGATT against CLIC6 | -0.00828
53 | GUGCGGUAGCUACUUGUUUTT against RRAD | -0.267
54 | GGACGAGAAAAACUGCUCATT against CORIN | -0.0274
55 | GUACAGCUCUUAUCGUUCATT against PPRC1 | 0
56 | GAAGGGCUCUUUCACAGCUTT against ADAMTS13 | -0.276
57 | CGCUGAAACACGUCCAUUUTT against CHAD | 0
58 | CCAGACCACUUGCUAUGAATT against GATA6 | 0.546
59 | GCAUAUCUUCUAACUUGCATT against EVI1 | 0
60 | GGAGUUGAUUUUAUGAUUATT against RAB30 | 0.395
61 | GCAUGGAGCAGAUCGUGUUTT against ITPR3 | -1.28 (active)
62 | GGAGAGACUUUUUACAACUTT against CACNG6 | -0.0499
63 | CAUUCUGACCGUGAACAAUTT against CTRB1 | -0.214
64 | GCCUAGAGCUAAGUACCAATT against CHUK | -0.613
65 | GGUAGACUGUCAUCGUGAATT against RAD50 | 0.266
66 | GCGUGUCAGCUGUUCAUUATT against OSBPL5 | 0.638

Row | Sequence | median seed-adjusted z-score
67 | AGGUUUCAGUGGUUUGGAUTT against COL1A1 | 0
68 | CGAGUUAGCAAGUUCAGCATT against CTRL | 0.0758
69 | GGGUGUAACAUGUGCGGAATT against ZNF217 | -0.872
70 | CCAAAGAACUUAAGGAUUUTT against NEURL2 | 1.39 (active)
71 | GGGUAUCACCUCACGCUUATT against ABCA12 | 0.0759
72 | GUCACGCUAUGAGACCUCATT against E2F1 | -0.211
73 | CAAGAAUGUUACUAACAAUTT against TPM4 | -0.407
74 | GGAUGCAGAACGACGUGAATT against SLC25A10 | -0.571
75 | CAAUCGUCAUAAUGUCUAUTT against A2M | -1.96 (active)
76 | GCAUACAUAUGGUAUAGCATT against DDX20 | -0.0137
77 | CAUUAACAUUGUUCGCAAATT against ACO2 | -1.57 (active)
78 | CCAAUGAUGUAUGAUCUAATT against UBE3A | 0.0949
79 | GCUCGUAAACUAGCUAAUATT against RCOR3 | 0.0446
80 | GAAUCCACCUUCGACCUGATT against HMX1 | 1.3 (active)
81 | GAGUCUACCUAAUUCUGGATT against AURKA | -0.108
82 | CGACUGGAUUAAGCAGUAUTT against ATP6V1C1 | 0.0821
83 | GCUGCGUCAUUUUCGAAAATT against MOXD1 | -0.162
84 | AGUUCUCGGAGGUGCUUAATT against CKB | -0.236
85 | GUGCUAAAGAUCAUUGAUATT against TRIM32 | 0.109
86 | GCAGAACAACGAGCACAGATT against CTSW | -0.342
87 | CAGUUAUGAUUGGUGGAGATT against CDC42 | -0.0938
88 | GGAUUCACACGGGAAUUAATT against ZNF649 | 0.259

Row | Sequence | median seed-adjusted z-score
89 | GCUCCACCGAGAUUCCUGATT against TCEB1 | 1.08 (active)
90 | CACUCACACCAACCUGUGATT against GNG13 | -0.516
91 | GGGAAGGUGUUACAGGCUATT against FAM62A | -0.34
92 | UCACUAUCAGUACCCAUUATT against CHRNB1 | 0.16
93 | GGCUAUUACUCAGUACAGATT against TLN1 | -0.0619
94 | GUAUACCGAUUGAUAACCATT against BTAF1 | -1.19 (active)
95 | GGAGAAAUCAGCUACAGGATT against SRD5A2 | 0.185
96 | GUCCUUUAACUGAAGCUUUTT against NDUFB9 | -0.982
97 | CGAAGACUGUCUGAGACAATT against GPR52 | -1.17 (active)
98 | CAAGAACUCGGAUAAUGAUTT against IL2RG | -0.155
99 | GGAUAAUGAUGACGGGAGATT against SYT9 | 0.0419
100 | GGAAAUGAGUGUCUGAACATT against CHMP6 | -1.81 (active)
101 | GCAGUUCCUAAAUUUCCGATT against SNX9 | 0.684
102 | GGUCAUUAUUGGUGAGCAATT against HARS2 | 0
103 | GGGCAGAUGACACCUUUGATT against TCEB2 | 1.28 (active)
104 | CCUCGACCCUGUUUCUUAUTT against ARL4D | -0.523
105 | CACCUUAACUUCAUCAACATT against SCN4A | -0.681
106 | CCAUAAUGAUAGAGUUUAATT against SLC24A4 | 0.0358
107 | GUGUGGACUUGGAACAAUATT against THUMPD2 | -0.129
108 | GCGAGUGUCUUGAAGUAUATT against PLAA | -0.192
109 | GCCUCACAUUUUCUAAUGATT against RRM2 | -3.84 (active)
